Screening results deposited in PubChem by The Scripps Research Institute Molecular Screening Center.
proKLK7 act = proKLK7 zymogen activators, primary screen, biochemical, fluorescence intensity. activation, % at 7 µM. Kallikrein-7 (Homo sapiens), P49862. purified proKLK7, EDANS-DABCYL substrate fluorescence; 100% is mature enzyme control, 0% vehicle. 0.9% of 370,000 active;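 active = activation above the mean of all tested compounds plus 3 SD, computed per campaign excluding outliers beyond control limits, cut at about 13% in these data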
Target sequence (P49862 whole entry, looked up): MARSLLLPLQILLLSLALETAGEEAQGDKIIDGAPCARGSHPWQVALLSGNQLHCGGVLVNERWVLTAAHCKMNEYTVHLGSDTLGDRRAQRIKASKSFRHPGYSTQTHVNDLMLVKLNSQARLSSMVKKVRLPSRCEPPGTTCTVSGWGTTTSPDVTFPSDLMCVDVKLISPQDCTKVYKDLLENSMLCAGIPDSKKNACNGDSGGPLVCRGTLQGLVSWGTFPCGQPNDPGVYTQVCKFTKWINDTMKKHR
bovine MsrA act = bovine MsrA enzyme activators, primary screen, biochemical, absorbance, HTS; activation, % at 10.6 µM; purified bovine MsrA, absorbance read-out; 0.3% of 360,000 active; AID 602163, 2012; in the data active = activation above about 7.5%;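 note: 0% = vehicle and 100% = reference activator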
MsrA inh = bovine MsrA enzyme inhibitors, primary screen, biochemical, absorbance, HTS; 0.75% of 360,000 active; inhibition, % at 15.5 µM; purified bovine MsrA, absorbance read-out; in the data active = inhibition above about 4.5%;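 note: 0% = vehicle wells with enzyme and 100% = reference inhibitor wells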
SMARCA2 act = SMARCA2 (BRM) function activators, primary screen, cell-based, luminescence, high throughput. MG213 cells, MMTV-luciferase reporter, dexamethasone, overnight. activation, % at 9.1 µM. 1% of 370,000 active. AID 652017, 2013; in the data active = activation above about 7.8%;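 note: 0% = vehicle wells and 100% = reference activator wells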
MsrA activ conf = bovine MsrA activators, retest, confirmation, biochemical, absorbance, HTS | shares compounds with bovine MsrA act | AID 602270, 2012 | purified bovine MsrA, absorbance read-out | 12% of 1,000 active | activation, % at 10.6 µM; in the data active = activation above about 4%;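 note: enzyme coupled to thioredoxin and thioredoxin reductase with NADPH; 0% = vehicle wells and 100% = reference activator wells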
* hit, by the source's call; . = not tested or not shown. Only some compounds are listed: those with a hit (about 2.8% of all), similar ones and a draw of the others.

SMILES	proKLK7 act	bovine MsrA act	MsrA inh	SMARCA2 act	MsrA activ conf
O=c1c2ccccc2sn1-c1ccccc1	0	12*	1	5	13*
CCOC1=C2CN(S(=O)(=O)c3ccc(C)cc3)C(c3ccccc3)CC2N(S(=O)(=O)c2ccc(C)cc2)C(c2ccc(Br)cc2)C1 (configuration not stated)	0	.	-1	-2	.
CC[C@H](C)[C@@H](C(=O)NCCCCCCCCCCC(=O)N1CCNCC1)n1cc(CCCCN=C(N)N)nn1	0	9.3*	0	0	0
c1ccc(OCCNc2ccn3nc(-c4ccc(OCCN5CCOCC5)cc4)cc3n2)cc1	-3	-2	1	-2	.
Cn1c(N=Nc2ccccc2)nc2ccccc21	0	7.7*	1	-3	-1
C#CCN1CC(COCCCC)Oc2cccc(Oc3ccc(C(C)(C)C)c(C)c3)c2S1(=O)=O (configuration not stated)	0	.	0	0	.
COc1ccc2c(c1)[C@@H](NC(=O)c1ccncc1)[C@H](C)[C@H]2c1ccccc1	0	.	-1	-1	.
O=C(NCCCO)C(=O)NCCc1ccc(Cl)cc1	0	-3	-1	-1	.
CC(=O)c1ccc(Nc2nc3ccc(C)cc3n3cnnc23)cc1	-4	8.2*	-1	-1	-1
CCC(C)[C@H](NC(=O)N1CCC(C)CC1)C(=O)OC (some centres not stated)	0	14*	1	-2	1
Nc1cc(=O)[nH]c(SCC(=O)Nc2ccc(Br)cc2)n1	0	0	-1	2	.
CC(C)OCCCNC(=O)COc1ccc2oc3c(c2c1)CCCC3	1	-2	0	-2	.
COc1ccc(C2C(C(=O)Nc3ccc(Cl)c(Cl)c3)CCC(=O)N2c2ccc(OC)cc2)cc1 (configuration not stated)	0	.	.	-2	.
CCN1CCN(C2=C(NS(=O)(=O)c3ccc(Br)cc3)C(=O)c3ccccc3C2=O)CC1	0	8.2*	1	-1	2
CCOc1ccc(-c2nc(-c3ccc(OC)cc3)no2)cc1OCC	0	7.9*	0	-2	0
O=c1c2cc(F)ccc2sn1-c1ccccc1	0	15*	0	4	9.8*
COc1ccc(-c2nnc(SCC(=O)NC(=O)NCc3ccccc3)o2)cc1	0	9.7*	0	1	-1
Cc1ccc(NC(=O)NCCCCc2ccccc2)cc1	0	-4	0	3	.
CC(C)C[C@H]1CN(CCCC[C@@H]2CNC(=O)C(=O)N2CCc2ccccc2)C(=O)C(=O)N1Cc1ccccc1	0	19*	1	-4	-4
O=C(Nc1ccc2c(c1)OCCO2)C(c1cc2ccccc2o1)N1CCN(C/C=C/c2ccccc2)CC1 (configuration not stated)	0	16*	0	-7	-2
CCN(CC)C(=O)CSc1ncnc2sc(-c3ccccc3)cc12	-1	7.7*	2	1	1
CCc1ccc(C(=O)CSc2nc3ccccc3c(=O)[nH]2)cc1	0	-2	0	2	.
CC1(C(=O)NCc2ccccc2)CSCC(=O)N1CC(F)(F)F (configuration not stated)	1	.	0	3	.
Cc1cccc(CCNC(=O)CSc2nc3c([nH]2)c(=O)n(C)c(=O)n3C)c1	0	.	.	2	.
COc1ccc(-n2c(CN3CCN(Cc4ccccc4)CC3)nc3ccc([N+](=O)[O-])cc3c2=O)c(OC)c1	0	-8	2	4	.
SMILES	proKLK7 act	bovine MsrA act	MsrA inh	SMARCA2 act	MsrA activ conf
CC(=O)c1ccc(OCc2cc(C(=O)NC3CCCCC3)no2)cc1	0	-7	-1	2	.
COCc1nnc(NC(=O)c2cccc(NC(=O)C(C)C)c2)s1	0	-2	0	0	.
O=C(CC[C@H]1O[C@@H](n2cnc3c(NC(=O)c4ccccc4)ncnc32)[C@H](O)[C@@H]1O)NCCCN1CCCC1=O	0	-2	-1	-3	.
CCOC(=O)[C@]12CCCC=C1N(Cc1ccc3c(c1)OCO3)C(=O)[C@H](CC(=O)NCc1ccc(C)o1)C2	0	-1	-1	-2	.
c1ccc2c(-c3ccc4nncn4c3)cncc2c1	0	-1	0	-1	.
Cc1ccccc1N1CCN(C(=O)CN2C(=O)CC(C)(C)S(=O)(=O)c3ccccc32)CC1	0	.	.	-2	.
CC(C)C[C@H]1COc2cc(N3CC[C@@H](O)C3)ccc2S(=O)(=O)N1	1	9.9*	0	-4	0
C=CCNC(=O)c1ccccc1NC(=O)c1ccccc1C	0	8.6*	-1	2	-1
N#Cc1cnn(-c2ccc([N+](=O)[O-])cc2[N+](=O)[O-])c1N	0	8.3*	0	-1	2
COc1ccccc1OCc1ccc(C(=O)Nc2ccccc2)cc1	0	12*	0	-1	1
O=C(O)C1Cc2ccccc2-c2ccccc2C1	0	0	1	-1	.
CCOC(=O)c1cnc2nc(COc3ccccc3)[nH]n2c1=O	0	12*	-1	-3	-3
FC(F)(F)c1cc(C(F)(F)F)c2ccc(Oc3ccccc3)nc2n1	0	-12	1	-2	.
CO/N=C/c1ccc(N2CCCC2)c([N+](=O)[O-])c1	0	17*	3	-2	5.8*
COc1ccc(C(=O)CSc2nc3ccccc3n2CC(=O)NC(C)(C)C)cc1	-1	9.7*	0	0	-1
Cc1ccc(NC(=O)C2CCCN2c2nn3c(=O)cc(C)nc3s2)cc1 (configuration not stated)	1	0	-1	0	.
Cc1ccc(C)c2nc3sc(C(=O)N4CCOCC4)c(N)c3cc12	3	8.8*	2	6	4.9*
C=CCC(CC)C(=O)NC(=O)N1CCCc2ccccc21 (configuration not stated)	0	12*	0	0	-1
CC1=C(C#N)C(Nc2ccc(Cl)cn2)(C(F)(F)F)C(=O)N1 (configuration not stated)	-1	10*	0	-2	-1
CCCS(=O)(=O)N1CCCC(C(=O)N2CCC(Cc3ccccc3)CC2)C1 (configuration not stated)	0	7.7*	-1	-4	0
CCOC(=O)CCc1c(C)c2ccc(OCC(=O)N(CC)CC)c(C)c2oc1=O	3	-4	4	-4	.
CC(C)NC1CCC(Nc2ccnc3cc(Cl)ccc23)CC1 (configuration not stated)	-1	-4	2	3	.
NCc1ccc(OCCCN2CCC(C(O)(C3=CCCC3)c3ccccc3)CC2)cc1 (configuration not stated)	0	.	0	8	.
CCCCN(C)C(=O)c1cc2cc3ccc(OC)cc3nc2o1	12	17*	2	4	0
Cc1ccc(NC(=O)CN(C)C(=O)c2cccc(S(=O)(=O)N3CCc4ccccc4C3)c2)cc1	0	10*	0	-3	0
